# Shown is part of a subset that was picked to be rich in the strongest signals.
# Key:
# Assay in all cases: glycan array binding signal (z-score within array); higher = stronger binding
# Conditions in all cases: glycan notation: IUPAC condensed, linker removed
# [1] = molecular target: Gal6P(b1-4)GlcNAc
# Procedure, shortened: (§1)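 Columns mapping to the same glycan were averaged after glycan names were converted to IUPAC-condensed notation. The data come from 3228 arrays in the Consortium for Functional Glycomics database, limited to those with an available protein sequence. Binding is reported as a within-array Z-score averaged across arrays of one protein sequence and across linkers.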
# [2] = molecular target: GalNAc(b1-3)GlcNAc
# Procedure, shortened: as §1
# [3] = molecular target: GalNAc(b1-4)GlcNAc(b1-2)Man(a1-3)[GalNAc(b1-4)GlcNAc(b1-2)Man(a1-6)]Man(b1-4)GlcNAc(b1-4)GlcNAc
# Procedure, shortened: as §1
# [4] = molecular target: GalNAc(b1-6)GalNAc
# Procedure, shortened: as §1
# [5] = molecular target: GalNAc3S(b1-4)GlcNAc3S
# Procedure, shortened: as §1
# [6] = molecular target: GlcA(b1-6)Gal
# Procedure, shortened: as §1
# [7] = molecular target: GlcA3S(b1-3)Gal(b1-4)GlcNAc(b1-2)Man
# Procedure, shortened: as §1
# [8] = molecular target: GlcNAc(a1-4)Gal(b1-4)GlcNAc
# Procedure, shortened: as §1
# [9] = molecular target: GlcNAc(b1-3)Gal(b1-3)GalNAc
# Procedure, shortened: as §1
# [10] = molecular target: GlcNAc(b1-3)Gal(b1-4)GlcNAc(b1-2)Man(a1-3)[GlcNAc(b1-3)Gal(b1-4)GlcNAc(b1-2)Man(a1-6)]Man(b1-4)GlcNAc(b1-4)[Fuc(a1-6)]GlcNAc
# Procedure, shortened: as §1
# [11] = molecular target: GlcNAc(b1-3)Gal(b1-4)GlcNAc(b1-3)Gal(b1-4)GlcNAc(b1-2)[GlcNAc(b1-3)Gal(b1-4)GlcNAc(b1-3)Gal(b1-4)GlcNAc(b1-6)]Man(a1-6)[GlcNAc(b1-3)Gal(b1-4)GlcNAc(b1-3)Gal(b1-4)GlcNAc(b1-2)Man(a1-3)]Man(b1-4)GlcNAc(b1-4)[Fuc(a1-6)]GlcNAc
# Procedure, shortened: as §1
# [12] = molecular target: GlcNAc(b1-3)Gal(b1-4)GlcNAc(b1-3)Gal(b1-4)GlcNAc(b1-3)Gal(b1-4)GlcNAc(b1-2)Man(a1-3)[GlcNAc(b1-3)Gal(b1-4)GlcNAc(b1-3)Gal(b1-4)GlcNAc(b1-3)Gal(b1-4)GlcNAc(b1-2)Man(a1-6)]Man(b1-4)GlcNAc(b1-4)[Fuc(a1-6)]GlcNAc
# Procedure, shortened: as §1
# [13] = molecular target: GlcNAc(b1-3)[GlcNAc(b1-4)][GlcNAc(b1-6)]GlcNAc
# Procedure, shortened: as §1
# [14] = molecular target: GlcNAc(b1-3)[GlcNAc(b1-6)]GalNAc
# Procedure, shortened: as §1
# [15] = molecular target: Kdn(a2-6)Gal(b1-4)GlcNAc
# Procedure, shortened: as §1
# [16] = molecular target: Man(a1-3)[Man(a1-6)]Man
# Procedure, shortened: as §1
# [17] = molecular target: Neu5Ac(a2-3)Gal(b1-3)GalNAc6S
# Procedure, shortened: as §1
# [18] = molecular target: Neu5Ac(a2-3)Gal(b1-4)GlcNAc(b1-3)Gal(b1-4)GlcNAc(b1-3)Gal(b1-4)GlcNAc(b1-2)Man(a1-3)[Neu5Ac(a2-3)Gal(b1-4)GlcNAc(b1-3)Gal(b1-4)GlcNAc(b1-3)Gal(b1-4)GlcNAc(b1-2)Man(a1-6)]GalNAc
# Procedure, shortened: as §1
# [19] = molecular target: Neu5Ac(a2-3)Gal(b1-4)GlcNAc(b1-6)[Neu5Ac(a2-3)Gal(b1-3)]GalNAc
# Procedure, shortened: as §1
# [20] = molecular target: Neu5Ac(a2-3)Gal(b1-4)[Fuc(a1-3)]GlcNAc(b1-6)[Gal(b1-3)]GalNAc
# Procedure, shortened: as §1
# [21] = molecular target: Neu5Ac(a2-3)[GalNAc(b1-4)]Gal(b1-4)Glc
# Procedure, shortened: as §1
# [22] = molecular target: Neu5Ac(a2-6)Gal(b1-4)GlcNAc(b1-2)Man(a1-6)[GlcNAc(b1-2)Man(a1-3)]Man(b1-4)GlcNAc(b1-4)GlcNAc
# Procedure, shortened: as §1
# [23] = molecular target: Neu5Ac(a2-6)Gal(b1-4)GlcNAc(b1-3)Gal(b1-4)GlcNAc(b1-3)Gal(b1-4)GlcNAc(b1-2)Man(a1-3)[Neu5Ac(a2-6)Gal(b1-4)GlcNAc(b1-3)Gal(b1-4)GlcNAc(b1-3)Gal(b1-4)GlcNAc(b1-2)Man(a1-6)]GalNAc
# Procedure, shortened: as §1
# [24] = molecular target: Neu5Ac(a2-6)Gal(b1-4)GlcNAc(b1-3)Gal(b1-4)GlcNAc(b1-3)GalNAc
# Procedure, shortened: as §1
# [25] = molecular target: Neu5Ac(a2-6)GalNAc
# Procedure, shortened: as §1
# [26] = molecular target: Neu5Ac(a2-6)GalNAc(b1-4)GlcNAc6S
# Procedure, shortened: as §1
# [27] = molecular target: Neu5Ac(a2-8)Neu5Ac(a2-8)Neu5Ac
# Procedure, shortened: as §1
# [28] = molecular target: Neu5Gc(a2-3)Gal(b1-3)GlcNAc
# Procedure, shortened: as §1
# [29] = molecular target: Neu5Gc(a2-3)Gal(b1-4)GlcNAc(b1-3)Gal(b1-4)GlcNAc(b1-2)Man(a1-3)[Neu5Gc(a2-3)Gal(b1-4)GlcNAc(b1-3)Gal(b1-4)GlcNAc(b1-2)Man(a1-6)]Man(b1-4)GlcNAc(b1-4)GlcNAc
# Procedure, shortened: as §1
binder,measurement,setting,value
"AFL5 (Aspergillus fumigatus), Q4WB00 (protein) MDNFMEMTKKLGHQPELLRLRALDATYDDALEGKLVVAPLDMSEPGKKILDSGTADGTWLRNVRSKQSVPHDYYGSDVEGELFPKDPDGITYFAHSFKDPWPQQYLGFFDLVHIRGSLAGSAPEGPAPVIQNLTTLLKPGGWVQLMEMNAFSPPPNGPAMTDFAKMASEMFTGIGVGDFANNNKSMLEDAGLKNVQEKRVIVNLGKKAKPELHDQSIHGVTGPIVPLTSVARTVKSSFTGEQLDALPARVKEELETEGGQVEMIIAFGQKA",glycan array binding signal (z-score),[1],-0.398
same,glycan array binding signal (z-score),[2],-0.465
same,glycan array binding signal (z-score),[3],0.619
same,glycan array binding signal (z-score),[4],-0.013
same,glycan array binding signal (z-score),[5],-0.187
same,glycan array binding signal (z-score),[6],-0.217
same,glycan array binding signal (z-score),[7],0.082
same,glycan array binding signal (z-score),[8],-0.335
same,glycan array binding signal (z-score),[9],0.205
same,glycan array binding signal (z-score),[10],0.456
same,glycan array binding signal (z-score),[11],1.94
same,glycan array binding signal (z-score),[12],1.47
same,glycan array binding signal (z-score),[13],-0.493
same,glycan array binding signal (z-score),[14],-0.216
same,glycan array binding signal (z-score),[15],0.092
same,glycan array binding signal (z-score),[16],0.203
same,glycan array binding signal (z-score),[17],-0.456
same,glycan array binding signal (z-score),[18],2.14
same,glycan array binding signal (z-score),[19],-0.74
same,glycan array binding signal (z-score),[20],0.716
same,glycan array binding signal (z-score),[21],-0.53
same,glycan array binding signal (z-score),[22],-0.146
same,glycan array binding signal (z-score),[23],2.17
same,glycan array binding signal (z-score),[24],-0.298
same,glycan array binding signal (z-score),[25],-0.731
same,glycan array binding signal (z-score),[26],0.024
same,glycan array binding signal (z-score),[27],0.079
same,glycan array binding signal (z-score),[28],-0.526
same,glycan array binding signal (z-score),[29],0.635
